The panel holds about 83,000 compounds, 20% with a hit somewhere; the sample as a whole holds those more often.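 Method: cells in 96-well plates; compound added at one concentration; 48 h incubation; percent growth measured; values under 10 scored active.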 A number with no mark means an inactive call. The source made the active and inactive calls.
What follows are compounds tested on OVCAR-8 ovarian (assay: NCI-60 one-dose screen, 48 h (100 = growth as untreated, 0 = no growth, -100 = all killed)). Settings: 10 µM unless noted.

Question: `COc1c(F)ccc(C(=O)Nc2ccc3nc(NC(=O)C4CCCN(S(=O)(=O)c5ccc(Br)s5)C4)sc3c2)c1F` (stereo not drawn) was tested. Which growth did it give?
Answer: The growth was 94.9%.

Question: How did the growth turn out when `Cc1ccc(-c2nc(Nc3ccccc3S(N)(=O)=O)c3ccccc3n2)cc1` was run?
Answer: Its growth is 55.6%.

Question: Which growth does the source give for `Clc1cccc(Cl)c1/C=C/c1cc(/C=C/c2ccc(Br)cc2)c2ccccc2n1` here?
Answer: The growth was 101%.

Question: With `COc1ccc(/C=C/c2n(Cc3ccc4ccccc4c3)c3ccccc3[n+]2Cc2ccc3ccccc3c2)cc1` as the compound, how does the growth read?
Answer: Its growth is -75.2% (active).

Question: How did the growth turn out when `C#CCOc1cc(N(CC)CC)ccc1C(C(=O)NC(C)(C)C)N(C(=O)C1CCc2cc(F)ccc2O1)c1ccc(Br)cc1` (stereo not drawn) was run?
Answer: Its growth is 89.3%.

Question: With `CSc1ccc(C(=O)Nc2ccc3nnn(/C(C#N)=C/c4ccccn4)c3c2)cc1` as the compound, how does the growth read?
Answer: The growth was 10%.

Question: `COC(=O)/C=C/c1cccc2c1C(=O)NC(C)(c1cc3ccccc3oc1=O)N2` (stereo not drawn) was tested. Which growth did it give?
Answer: Its growth is 66.9%.

Question: Which growth does the source give for `O=C(COc1ccc2c(c1)CCCC(=O)N2)NCc1ccccc1` here?
Answer: Its growth is 99.5%.

Question: With `COc1ccc(Cc2nn(CC(=O)N/N=C/c3ccc(F)cc3)c(=O)c3c(C)noc23)cc1` as the compound, how does the growth read?
Answer: The growth was 38.6%.

Question: How did the growth turn out when `CCCSc1nc(NCCc2c[nH]c3ccccc23)c(C#N)c(-c2ccc(F)cc2)n1` was run?
Answer: Its growth is 65.2%.

Question: `O=C(O)Cn1c(O)c(/C=C2/C=c3cc4c(cc3=NC2=O)OCCO4)sc1=S` was tested. Which growth did it give?
Answer: The growth was 110%.

Question: How did the growth turn out when `COc1ccc(C(=O)/C=C/c2ccc(OCc3ccc(F)cc3)c(OC)c2)cc1OC` was run?
Answer: Its growth is -7.27% (active).

Question: For `Cn1cc(-c2cc(N)n3nc(-c4c[nH]c5ccccc45)cc3n2)c2cc(Br)cnc21`, which growth is on record?
Answer: The growth was -22.6% (active).

Question: With `CC(=O)/C=C/c1cccc2c1C(=O)NC(C)(c1cc3cc(Br)ccc3oc1=O)N2` (stereo not drawn) as the compound, how does the growth read?
Answer: Its growth is 24.9%.

Question: Which growth does the source give for `CCN(CC)c1ccc(/C=N/Nc2nc(-c3ccc(Br)cc3)cs2)c(O)c1` here?
Answer: Its growth is 81.6%.

Question: `CC1(C)CC[C@]2(C(=O)O)CC[C@]3(C)C(=CCC4[C@@]5(C)C[C@@H](O)[C@@H]6OC(c7ccco7)OC[C@@]6(C)C5CC[C@]43C)C2C1` (stereo partly drawn) was tested. Which growth did it give?
Answer: The growth was 26.9%.

Question: `C/C(=N\N=C\c1cc([N+](=O)[O-])ccc1Cl)c1ccc2c(c1)Nc1ccccc1S2` was tested. Which growth did it give?
Answer: Its growth is 16.6%.

Question: Which growth does the source give for `CN(C)c1nc(NCCNS(=O)(=O)c2ccc(C3=Nc4c(N)nc(N)nc4NC(c4ccc(C(F)(F)F)cc4)C3)cc2)nc(Nc2ccc(F)cc2)n1` (stereo not drawn) here?
Answer: The growth was 32.8%.

Question: With `Cn1cc(-c2cc(N)n3nc(-c4cn(C)c5ccc(Cl)cc45)cc3n2)c2ccccc21` as the compound, how does the growth read?
Answer: The growth was 104%.

Question: With `O=C(/C=C/c1ccc(-c2ccccc2)cc1)c1nc2ccccc2n1Cc1ccc(Br)cc1` as the compound, how does the growth read?
Answer: The growth was 43.9%.

Question: Which growth does the source give for `COc1cc2c(c(OC)c1OC)C(=O)CC(c1cccc(NC(=O)c3cc(NC(=O)[C@H](CO)NC(=O)OC(C)(C)C)ccc3Cl)c1)O2` (stereo partly drawn) here?
Answer: Its growth is 21.9%.

Question: How did the growth turn out when `CC(=O)c1cccc(NC(=O)CCC(=O)NS(=O)(=O)c2ccc(C)cc2)c1` was run?
Answer: Its growth is 106%.

Question: With `C#CCOc1ccc(/C=N/Nc2nc(-c3ccc(F)cc3)cs2)cc1OC` as the compound, how does the growth read?
Answer: The growth was 63.8%.

Question: With `CC1(C)CC[C@]2(C(=O)O)CC[C@]3(C)C(=CCC4[C@@]5(C)C[C@@H](O)[C@@H]6OC(c7ccccc7Br)OC[C@@]6(C)C5CC[C@]43C)C2C1` (stereo partly drawn) as the compound, how does the growth read?
Answer: The growth was 14.7%.

Question: With `COc1cc2oc(-c3cccc(C(=O)Nc4ccc(Cl)cc4)c3)cc(=O)c2c(OCCNC(=O)[C@H](CCC(=O)OC(C)(C)C)NC(=O)OC(C)(C)C)c1OC` as the compound, how does the growth read?
Answer: Its growth is 100%.

Question: For `O=C(O)c1ccc(-c2ccc(/C=N/NC(=O)c3[nH]c4ccc(Br)cc4c3-c3ccccc3)o2)cc1`, which growth is on record?
Answer: The growth was -15.4% (active).

Question: Which growth does the source give for `CCCCc1c(Nn2cnnn2)no[n+]1[O-]` here?
Answer: Its growth is 42.1%.

Question: For `CC1=C(C(=O)OCc2ccccc2)C(c2c(O)cc(O)cc2O)n2c(nc3ccccc32)N1` (stereo not drawn), which growth is on record?
Answer: Its growth is 77.9%.

Question: `O=C(/C=C/c1cccc(OCc2ccccc2)c1)c1nc2ccccc2[nH]1` was tested. Which growth did it give?
Answer: The growth was 58%.

Question: How did the growth turn out when `CC(=O)OCC1OC(OC2C(COC(C)=O)OC(n3cc(COc4ccc5ccc(=O)oc5c4)nn3)C(OC(C)=O)C2OC(C)=O)C(OC(C)=O)C(OC(C)=O)C1OC(C)=O` (stereo not drawn) was run?
Answer: Its growth is 106%.

Question: With `COc1ccc2oc3c4[nH]c5ccccc5c4c4c(c3c2c1)C(=O)N(C(=O)OC(C)(C)C)C4=O` as the compound, how does the growth read?
Answer: The growth was -20.1% (active).

Question: For `O=C(c1ccccc1)c1ccc2nc(-c3ccc(F)cc3)[nH]c2c1`, which growth is on record?
Answer: Its growth is 83.3%.

Question: For `CC1(C)CC[C@]2(C(=O)Nc3ccc(Br)cc3)CC[C@]3(C)C(=CCC4[C@@]5(C)C[C@@H](O)[C@H](O)[C@@](C)(CO)C5CC[C@]43C)C2C1` (stereo partly drawn), which growth is on record?
Answer: The growth was 25.6%.

Reference: PubChem BioAssay (NCI)
